Bead autofluor = counter-screen for toxin protease inhibitors: compound fluorescence; compound autofluorescence counterscreen, microsphere flow cytometry; stronger effect = higher value; 360,000 tested, 3.1% active; fluorescence intensity (no concentration beside the values); in the data active = fluorescence intensity above about 16000; inconclusive = no clear call, values can overlap the other calls
BoNT-F LC inh = BoNT/F light chain protease inhibitors, primary screen, biochemical, flow cytometry, MLPCN library; AID 588497, 2011; Botulinum neurotoxin type F light chain protease (Clostridium botulinum); inhibition, % at 10 µM; Multiplex microsphere protease cleavage assay; 360,000 tested, 0.22% active; in the data active = inhibition above about 35%, passing the limit was not always enough; inconclusive = no clear call, values can overlap the other calls; also: plate controls were buffer without enzyme for full effect and enzyme alone for no effect
BoNT A protease = BoNT/A light chain protease inhibitors, primary screen, biochemical, flow cytometry, MLPCN library | inhibition, % at 10 µM | multiplex microsphere protease substrate cleavage | Botulinum neurotoxin type A light chain protease (Clostridium botulinum A str. ATCC 3502) | 360,000 tested, 0.17% active; also: plate controls were buffer without enzyme for full effect and enzyme alone for no effect
TcdB GH inh = TcdB glycohydrolase inhibitors, primary screen, biochemical, single point, plate reader | Toxin B (Clostridioides difficile), P18177 | TcdB glycohydrolase enzymatic assay | inhibition, % at 9.99 µM | 350,000 tested, 0.24% active; in the data active = inhibition above about 10%
Anthrax LF prot = Bacillus anthracis LF protease inhibitors, primary screen, biochemical, multiplex microsphere, MLPCN library; 360,000 tested, 0.12% active; AID 588501, 2011; inhibition, % at 10 µM; multiplex microsphere protease cleavage assay; also: plate controls were buffer without enzyme for full effect and enzyme alone for no effect
Target sequence (P15917 whole entry, looked up): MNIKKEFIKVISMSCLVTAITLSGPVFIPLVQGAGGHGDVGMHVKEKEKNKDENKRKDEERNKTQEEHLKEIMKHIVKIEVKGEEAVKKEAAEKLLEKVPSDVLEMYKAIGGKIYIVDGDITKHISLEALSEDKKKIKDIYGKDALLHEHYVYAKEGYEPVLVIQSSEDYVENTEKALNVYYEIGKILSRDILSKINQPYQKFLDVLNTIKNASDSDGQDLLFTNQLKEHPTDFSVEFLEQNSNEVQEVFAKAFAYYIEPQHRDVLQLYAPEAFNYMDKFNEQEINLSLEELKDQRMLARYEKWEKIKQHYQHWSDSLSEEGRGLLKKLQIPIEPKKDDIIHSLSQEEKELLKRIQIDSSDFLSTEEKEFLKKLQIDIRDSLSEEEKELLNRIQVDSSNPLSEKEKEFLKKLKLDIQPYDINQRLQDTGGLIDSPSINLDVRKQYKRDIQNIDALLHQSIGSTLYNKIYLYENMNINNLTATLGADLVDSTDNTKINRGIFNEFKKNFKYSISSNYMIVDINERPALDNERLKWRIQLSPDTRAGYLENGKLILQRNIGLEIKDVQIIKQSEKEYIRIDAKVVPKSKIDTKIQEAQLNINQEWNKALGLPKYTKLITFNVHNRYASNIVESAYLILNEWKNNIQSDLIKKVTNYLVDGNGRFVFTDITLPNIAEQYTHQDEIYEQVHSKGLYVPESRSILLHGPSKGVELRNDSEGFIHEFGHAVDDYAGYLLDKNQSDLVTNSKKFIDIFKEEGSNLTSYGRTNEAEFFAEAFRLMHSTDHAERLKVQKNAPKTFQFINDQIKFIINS
Numbers without * were called inactive. The sample as a whole holds a higher share of hits than the screen did. Rule as the data show it, unless noted: active = inhibition above about 30%; inconclusive = no clear call, values can overlap the other calls; inactive = below that.

How did Cc1ccc(S(=O)(=O)N(C)C[C@@H]2Oc3ccc(NC(=O)Nc4ccc5c(c4)OCO5)cc3C(=O)N([C@H](C)CO)C[C@@H]2C)cc1 do in these assays?
TcdB GH inh: -2.4

What do the screens show for `CCN(CC)CCNc1ccc(C)c2sc3ccc(O)cc3c(=O)c12`?
Bead autofluor: 3061; BoNT-F LC inh: -57.0; BoNT A protease: 1.0; TcdB GH inh: 28.6*; Anthrax LF prot: -9.0

What do the screens show for `Cn1c(SCC(=O)NCc2ccc3c(c2)OCO3)nnc1-c1c[nH]c2ccccc12`?
Bead autofluor: 16863*; BoNT-F LC inh: -4.6; BoNT A protease: inconclusive; TcdB GH inh: 1.7; Anthrax LF prot: -1.9

Results for O=C(Cc1ccccc1)Nc1c2c(nn1-c1cccc(Cl)c1)CS(=O)(=O)C2 ?
Bead autofluor: 20201*; BoNT-F LC inh: 8.6; BoNT A protease: 7.7; Anthrax LF prot: 1.1

Results for CN1CCc2c(sc3nc(SCC(N)=O)n(-c4ccccc4)c(=O)c23)C1 ?
Bead autofluor: inconclusive; BoNT-F LC inh: 3.0; BoNT A protease: 0.9; Anthrax LF prot: -7.8

What do the screens show for `CC(C)NC(=O)c1noc2cc([N+](=O)[O-])ccc12`?
Bead autofluor: 9065; BoNT-F LC inh: -0.7; BoNT A protease: 0.1; Anthrax LF prot: 0.6

Results for CC(=NNC(=S)N1CCCCC1)c1cccc(C)n1 ?
Bead autofluor: 3760; BoNT-F LC inh: 29.7; BoNT A protease: 10.8; TcdB GH inh: -0.2; Anthrax LF prot: 12.7

How did CC(=O)c1cccc(OCC(=O)c2cc(C)n(-c3cc(C)on3)c2C)c1 do in these assays?
Bead autofluor: 3422; BoNT-F LC inh: 8.0; BoNT A protease: 0.7; TcdB GH inh: 16.2*; Anthrax LF prot: -1.3

What do the screens show for `Cc1sc(NC(=O)c2ccc(Cl)s2)c(C(N)=O)c1C`?
Bead autofluor: 16138*; BoNT-F LC inh: -1.6; BoNT A protease: -0.2; Anthrax LF prot: -9.9

How did N#Cc1ccc(CSc2nnc(COc3ccccc3)n2-c2ccccc2)cc1 do in these assays?
Bead autofluor: 24330*; BoNT-F LC inh: -9.4; BoNT A protease: -5.6; Anthrax LF prot: -0.9

What do the screens show for `S=c1nc(-c2ccc(Cl)cc2)[nH][nH]1`?
Bead autofluor: 3952; BoNT-F LC inh: inconclusive; BoNT A protease: 2.5; TcdB GH inh: 12.2*; Anthrax LF prot: -16.3

How did CCOC(=O)NC(=O)c1cn(N(C)c2ncc(C(F)(F)F)cc2Cl)c(=O)[nH]c1=O do in these assays?
Bead autofluor: 21416*; BoNT-F LC inh: -66.7; BoNT A protease: -17.3; TcdB GH inh: -0.4; Anthrax LF prot: -23.0

What do the screens show for `CCOC(=O)c1[nH]c(C)c(C(=O)NCCCOC(C)C)c1C`?
Bead autofluor: 21373*; BoNT-F LC inh: -4.6; BoNT A protease: -3.7; TcdB GH inh: 1.8; Anthrax LF prot: -0.7

What do the screens show for `CC=Cc1ccc2n(c1=O)C[C@@H]1[C@@H](CO)[C@H](C(=O)Nc3ccccc3)[C@H]2N1C(=O)CC` (mixture of isomers)?
TcdB GH inh: 1.8

How did O=C(Nc1ccc2c(c1)OCO2)c1ccc2c(c1)OCO2 do in these assays?
Bead autofluor: 2457; BoNT-F LC inh: -13.3; BoNT A protease: -1.0; Anthrax LF prot: -4.6

How did COc1ccc(S(=O)(=O)N2CCC(NC(=O)Nc3ccc(C)cc3)CC2)cc1 do in these assays?
Bead autofluor: 20464*; BoNT-F LC inh: 5.0; BoNT A protease: inconclusive; Anthrax LF prot: -5.8

What do the screens show for `CCC(=O)Nc1ccc2c(c1)OC[C@@H](C)N(C(=O)NC(C)C)C[C@@H](C)[C@@H](OC)CN(C)C2=O`?
TcdB GH inh: 17.9*

What do the screens show for `CCCN(C)C[C@H]1OCCCC[C@H](C)Oc2ccc(NS(=O)(=O)c3ccc(F)cc3)cc2C(=O)N([C@@H](C)CO)C[C@H]1C`?
TcdB GH inh: 0.6

Results for O=C(c1ccccc1)N1CCC2(CC1)OCCO2 ?
Bead autofluor: 5478; BoNT-F LC inh: -6.7; BoNT A protease: -0.1; TcdB GH inh: 0.7; Anthrax LF prot: -2.2

What do the screens show for `COCCNC(=O)C[C@@H]1CC[C@@H]2[C@H](COC[C@H](O)CN2S(=O)(=O)c2ccccc2C)O1`?
TcdB GH inh: 2.8

Results for Cc1ncoc1C(=O)Nc1cccc(Cl)c1C ?
Bead autofluor: 23395*; BoNT-F LC inh: -1.6; BoNT A protease: -3.5; Anthrax LF prot: -0.8

What do the screens show for `C/C=C(\C)CN1CCN(c2ccccc2)CC1`?
Bead autofluor: 3058; BoNT-F LC inh: -5.1; BoNT A protease: -0.5; Anthrax LF prot: 1.8

What do the screens show for `COC(=O)c1ccc(NS(=O)(=O)c2ccc(OC)cc2)cc1`?
Bead autofluor: 22817*; BoNT-F LC inh: 0.5; BoNT A protease: inconclusive; TcdB GH inh: 0.9; Anthrax LF prot: -0.9

Results for O=C(C[C@@H]1CC[C@@H](NC(=O)NC2CCCCC2)[C@@H](CO)O1)NCc1ccc(F)cc1 ?
TcdB GH inh: -3.0

What do the screens show for `Brc1ccc(-c2nn3c(Cc4ccccc4)nnc3s2)o1`?
Bead autofluor: 3422; BoNT-F LC inh: 0.9; BoNT A protease: -0.9; TcdB GH inh: 0.3; Anthrax LF prot: -0.5

Results for CCOC(=O)c1cccc(NC(=O)c2ccco2)c1 ?
Bead autofluor: 23498*; BoNT-F LC inh: -3.8; BoNT A protease: inconclusive; Anthrax LF prot: 1.1

What do the screens show for `O=[N+]([O-])c1cc(F)c(N2CCCCC2)cc1N1CCOCC1`?
Bead autofluor: 9474; BoNT-F LC inh: -5.3; BoNT A protease: 0.3; Anthrax LF prot: -3.9

Results for c1ccc(Cc2nnc3sc(Nc4ccccc4)nn23)cc1 ?
Bead autofluor: 16579*; BoNT-F LC inh: -3.1; BoNT A protease: inconclusive; Anthrax LF prot: 0.4

How did COc1cccc(-c2ccc3n(c2=O)C[C@H]2[C@H](CO)[C@@H](C(=O)NCCN4CCCCC4)N(C)[C@@H]32)c1 do in these assays?
TcdB GH inh: -0.3

How did O=C(NCc1ccco1)c1cc(-c2cccc(Cl)c2)on1 do in these assays?
Bead autofluor: 21505*; BoNT-F LC inh: 3.0; BoNT A protease: 2.6; Anthrax LF prot: -11.5

How did COC(=O)c1c(NC(=O)CC2SCC(C(=O)OC)NC2=O)sc2c1CCCC2 (stereo unspecified) do in these assays?
Bead autofluor: 24791*; BoNT-F LC inh: -4.6; BoNT A protease: -3.0; Anthrax LF prot: -0.9

How did O=S(=O)(Cc1ccccc1)N1CCC(c2nc(-c3cccs3)no2)CC1 do in these assays?
Bead autofluor: 18652*; BoNT-F LC inh: 7.9; BoNT A protease: inconclusive; TcdB GH inh: 0.0; Anthrax LF prot: -5.6

Screening results deposited in PubChem BioAssay by several laboratories.
